Our source for the growth values is PubChem BioAssay (NCI).

The panel holds about 83,000 compounds, 20% with a hit somewhere; the sample as a whole holds those more often.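 How to read the values: 0–100, growth inhibition (40 = 60% inhibited); 0, no net growth; -100 to 0, cell death (-40 = 40% of starting cells died; -100 = all dead).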 A number with no mark means an inactive call. Activity calls are given as the source filed them. The calls were made as follows: active = growth percent below 10; inactive = the rest.

The test system of the experiment is SK-MEL-5 melanoma. The experiment in a line: NCI-60 one-dose screen, 48 h (100 = growth as untreated, 0 = no growth, -100 = all killed). The settings on record: 10 µM unless noted.
For `CC/C(=C(/c1ccc(Cl)cc1)c1ccc(OCCN2CCCC2)cc1)c1ccc(OC)cc1`, the growth is 66%.

Consider `Nc1ncnc2c1N=C(c1ccc(Cl)cc1)CC(c1ccc3c(c1)OCO3)N2` (stereo not given), for which the growth was 98%.

Consider `N=C(N)c1ccc(-c2ccc(-c3ccc(F)cc3)o2)o1`, for which the growth is 21.7%.

As for `CCCCC(=O)c1ccco1`, the growth is 98.8%.

As to `C/C(=C(/c1ccc(Cl)cc1)c1ccc(OCCN2CCCC2)cc1)c1ccc(Cl)cc1`, the growth is 82.4%.

Regarding `COC(=O)c1c2c(c[n+]([O-])c1C)C(=O)C(NCc1ccccc1)=CC2=O`, the growth was -97% (active).

`Fc1ccc(-c2nn(-c3ccccc3)cc2-c2nc3ccccc3o2)cc1`: the growth is 57.9%.

For `COc1ccc2c3c([nH]c2c1)C(=O)c1nc(C)ccc1C3=O`, the growth was -95.1% (active).

Consider `CCN(C(=O)N1CCN(c2cc3c(cc2F)c(=O)c(C(=O)O)cn3C2CC2)CC1)c1nc(-c2ccc(Cl)cc2)cs1`, for which the growth is -28.2% (active).

Consider `CCCNC(=O)Oc1ccc(/C(=C(/C)Cc2ccc(OC)cc2)c2ccc(OCCCN(C)C)cc2)cc1`, for which the growth was 86.9%.

`CC(=O)OCc1nc(C#N)c(N(C)C)o1`: the growth is 105%.

Consider `Cn1ccnc1C(=O)C(=O)Nc1ccc(CC(=O)Nc2ccccc2)cc1`, for which the growth is 101%.

As for `O=C(CN1C(=O)CCC1=O)Nc1ncc(Cc2ccc(F)cc2)s1`, the growth was 99.6%.

In the case of `CNc1nc(S(=O)c2ccc(C#N)cc2)nc2ccccc12` (stereo not given), the growth was 83.6%.

`Cn1c(-c2ccc(Br)cc2)c(O)c(=O)c2c(F)cccc21`: the growth is 54.2%.
